Shiga inhibitor – Shiga toxin inhibition; AID 2315; 290,000 tested, 9.2% active; Vero cells, Shiga toxin protein synthesis inhibition reporter; inhibition, % at 38.7 µM; in the data active means inhibition mostly above about 28%, no sharp cut-off; inactive means mostly below about 43%; further: 0% is about no effect
NS1 inh – influenza NS1 inhibition; Potency, µM (titrated, usually from 46.1 µM), inactives show top-dose activity, positive = more growth; 270,000 tested, 0.4% active; calls by dose curve; further: potency means the concentration at half of the fitted maximal effect; actives are rising curves; nearly all actives have a fitted effect of over 50% in size
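Read-out: OD600 growth recovery of NS1-expressing budding yeast. Cells grown overnight at 30C in -URA glucose medium, washed, resuspended and diluted 1:100 in 2% galactose assay medium, pH 6.0. Same strain lacking NS1 served as positive control.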
CHX counter – counter-screen hit for Shiga toxin inhibitors, cycloheximide | cell reporter, cycloheximide protein synthesis inhibition counterscreen | max response, % | 300,000 tested, 12% active; in the data active means max response mostly above about 13%, no sharp cut-off; inactive means mostly below about 14%; further: read at 38.3 µM for the half of the compounds with a filed dose; 0% is about no effect
LmPK inh – inhibitors of Leishmania mexicana pyruvate kinase; Q27686; purified LmPK, Kinase-Glo ATP luminescence, 1 h; Potency, µM (titrated, usually from 57.5 µM), without a hit: at the top dose activity change, negative = inhibition, hits mostly inhibitors; 290,000 tested, 0.37% active; AID 1721; further: potency means the concentration at half of the fitted maximal effect; on the % scale 0 is the no-effect control and ±100 the full control effect
Target sequence (Q27686 whole entry, looked up): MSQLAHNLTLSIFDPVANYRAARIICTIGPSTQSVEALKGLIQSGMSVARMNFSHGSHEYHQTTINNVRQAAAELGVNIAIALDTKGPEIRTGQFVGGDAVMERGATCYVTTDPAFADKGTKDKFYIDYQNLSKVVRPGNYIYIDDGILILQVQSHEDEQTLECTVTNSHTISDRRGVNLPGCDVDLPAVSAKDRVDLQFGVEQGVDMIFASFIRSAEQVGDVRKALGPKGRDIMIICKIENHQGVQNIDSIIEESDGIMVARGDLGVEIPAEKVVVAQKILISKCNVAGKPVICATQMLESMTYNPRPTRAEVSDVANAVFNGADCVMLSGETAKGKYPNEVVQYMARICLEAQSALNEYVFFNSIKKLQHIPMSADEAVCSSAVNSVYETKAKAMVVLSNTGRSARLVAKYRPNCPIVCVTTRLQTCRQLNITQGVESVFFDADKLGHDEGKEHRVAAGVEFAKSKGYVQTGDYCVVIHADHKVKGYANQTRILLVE
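In 50 mM imidazole pH 7.2 with 7 mM MgCl2, LmPK (0.1 nM) turned over PEP (0.5 mM) and ADP (0.1 mM) for 1 h at room temperature. Luciferase read-out of ATP.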
FBPA Giardia inh – inhibitors of Giardia lamblia fructose-1,6-bisphosphate aldolase | purified Giardia FBPA | 290,000 tested, 0.71% active | A8B2U2 | Potency, µM (top dose mostly 59.6 µM), for inactives: top-dose activity, negative = inhibition, usual class: inhibitors; further: potency means the concentration at half of the fitted maximal effect; on the % scale 0 is the no-effect control and ±100 the full control effect; nearly all actives have a fitted effect of over 55% in size
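40 nM FBPA preincubated 10 min at RT with compound (up to 57.5 uM final), then substrate plus GAPDH/TPI/NAD/arsenate coupling and diaphorase/resazurin added. Fluorescence read after 20 min at RT, 525/598 nm.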
Flu NS1 inh – validation of influenza NS1 protein function inhibitors; activity change, negative = inhibition, % at 32.9 µM; shares compounds with NS1 inh; AID 492980; influenza NS1 function cell assay, 15-point titration; 1,400 tested, under 10 active; calls by dose curve; further: 0% is about no effect
PR8 titer – reduces influenza A/PR/8/34 replication in MDCK cells. shares compounds with NS1 inh. MDCK infected influenza A/PR/8/34, virus titer TCID50; stronger effect = lower value. virus titer (log TCID50), log10 TCID50 at 5 µM. 95 tested, 30% active; call rule not given here
The depositor's hits bear a star; ? = inconclusive; . = no result given. The list is not random: actives were taken first. Their share in the collection is about 14%. Unless noted, the call rests on the fitted dose curve; in most records, active means well fitted curve in the direction sought with a large enough effect; inconclusive means small, poorly fitted or top-dose-only effect, or another doubt; inactive means no such curve, though single readings can be large; an effect the other way counts as inactive or inconclusive.

SMILES	Shiga inhibitor	NS1 inh	CHX counter	LmPK inh	FBPA Giardia inh	Flu NS1 inh	others
COc1cccc(NC(=O)CN(C)C(C)C(=O)Nc2cc([N+](=O)[O-])ccc2Cl)c1 (centres undefined)	9.3	.	-1.7	-6.7%	-6.5%	.
CC(=O)Nc1ccc(OS(=O)(=O)O)cc1	-4.8	.	-4.6	.	7.1%	.
Cc1ccccc1C1C2=C(Nc3[nH]n(-c4ccccc4)c(=O)c31)c1ccccc1C2=O (centres undefined)	-3.7	11.2µM*	-2.7	-8.7%	-14.6%	-22.3
O=C(N/N=C/c1c[nH]c2ccccc12)c1cc(-c2ccc3ccccc3c2)n[nH]1	64.2*	?	49.5*	0.2%	-0.1%	-2.9
C[C@H](NC(=O)c1nc[nH]c1C(=O)N[C@@H](CCCCNC(=O)OC(C)(C)C)C(=O)OC(C)(C)C)C(=O)OCc1ccccc1	2.6	10µM*	10.1	0.1%	?	-33.4
CC(C)OC(=O)c1cc2c(ccn2C)n1CC(=O)N(Cc1ccccc1)c1ccccc1	45.4	11.2µM*	-1.7	4.7%	-14.2%	-27.9
CCCn1c(C)cc(/C=C(\C#N)C(=O)OCC(=O)NC(=O)NC(C)(C)C)c1C	7.5	3.16µM*	11.7	5.7%	2.2%	-3.7
COc1cc(/C=N\Nc2nc3ccccc3[nH]2)cc(OC)c1OC	75.6	2.82µM*	33.9*	9.0%	-17.6%	-9.1
Cc1cc(C)n(CC(=O)Nc2ccc(N3CCOCC3)c(Cl)c2)c(=O)c1C#N	2.3	8.8%	1.9	-1.2%	7.4%	.
CSc1ncc(C(=O)Nc2cccc(Cl)c2)c(C)n1	19.9	-30.8%	7.0	-4.6%	1.7%	.
COc1ccccc1-n1c(SCC(=O)NCc2ccc3c(c2)OCO3)nc2cc([N+](=O)[O-])ccc21	5.7	12.6µM*	-1.8	-2.2%	?	0.5
Clc1ccc(N2CCN(c3ncnc4c3oc3ccccc34)CC2)cc1	-8.7	?	-1.1	-4.5%	2.0%	-3.2
COc1ccc(NC(=O)CN(C)C(=O)CNC(=O)c2cccs2)cc1	-10.3	-5.9%	1.5	0.6%	10.6%	.
O=C(N/N=C/c1c(O)n(CCc2ccccc2)c(=O)[nH]c1=O)c1ccncc1	-14.8	-26.5%	-6.8	5.4%	2.6%	.
O=c1[nH]c(=O)n(-c2ccccc2)c(O)c1N=Nc1ccc(Br)cc1	20.2	.	19.1	5.1%	-5.9%	.
C[C@H](NC(=O)c1nc[nH]c1C(=O)N[C@@H](Cc1ccccc1)C(=O)OCc1ccccc1)C(=O)OC(C)(C)C	-3.6	10µM*	4.7	-0.4%	?	-25.0
NC(=S)N/N=C/c1c[nH]c2ccccc12	37.6	0.9%	5.6	-0.8%	?	.
Cc1ccccc1S(=O)(=O)Nc1nc2ccccc2nc1N1CCc2ccccc2C1	93.2*	17.8µM*	37.0*	-3.7%	-0.7%	-7.4
COc1ccc(N(CC(=O)NN=C2CCN(C)CC2)S(=O)(=O)c2ccccc2)c(OC)c1	-5.9	22.5%	9.7	0.4%	9.2%	.
O=C(O)/C=C/c1nc(-c2ccccc2)n2ccccc12	79.0*	?	71.2*	5.1%	?	-1.3
Cn1c(SCCOc2ccccc2Cl)nnc1-c1cccs1	38.7*	?	25.9*	0.5%	0.8%	?
CCCCCC(C)NC(=S)NC(=O)c1cc(S(=O)(=O)N2CCOCC2)ccc1C (centres undefined)	-6.9	20µM*	-3.5	0.3%	-10.6%	-37.1
COc1ccccc1CNC(=O)CCCn1nc(C)n2ccnc2c1=O	-8.2	8.7%	-1.0	-3.5%	-5.7%	.
COCC(=O)Nc1ccc2nc3n(c(=O)c2c1)CCCCC3	12.6	?	12.4*	3.2%	-7.7%	-5.2

Compound activity as filed in PubChem BioAssay.
